{"source": "PubChem BioAssay (NCI)", "note": "About 83,000 compounds went through this panel and 20% of them were active in at least one assay; those are over-represented in the sample as a whole.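 Compound tested at a single concentration for 48 hours in 96-well plates; a percent growth value below 10 was scored as active.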 Unmarked numbers belong to inactive results. Calls of active or inactive are those of the source.", "data": [{"test_system": "BT-549 breast", "test": "NCI-60 one-dose screen, 48 h (100 = growth as untreated, 0 = no growth, -100 = all killed)", "conditions": "10 µM unless noted", "values": [{"smiles": "COc1cc(OC)c(S(N)(=O)=O)cc1C(C)=O", "growth": "115%"}, {"smiles": "O=S(=O)(Nc1ccc2c(c1)OCO2)c1ccc(-c2cnc(C3CC3)o2)cc1", "growth": "42.1%"}, {"smiles": "COc1cccc2c1CN(C(=O)c1ccc(O)c(C(=O)N3Cc4ccc(OCCC[P+](c5ccccc5)(c5ccccc5)c5ccccc5)cc4C3)c1)C2", "growth": "65.9%"}, {"smiles": "O=S(=O)(Nc1ccc(I)cc1Cl)c1ccc(-c2cnc(C3CC3)o2)cc1", "growth": "34.9%"}, {"smiles": "C=C(C=O)[C@@H]1CC[C@]2(CO)CC[C@]3(C)[C@H](CC[C@@H]4[C@@]5(C)CCCNC(C)(C)[C@@H]5CC[C@]43C)[C@@H]12", "growth": "74.3%"}, {"smiles": "C=CCn1c(SCC(=O)Nc2ccc(C(=O)/C=C/c3cccc([N+](=O)[O-])c3)cc2)nnc1-c1c[nH]c2ccccc12", "growth": "117%"}, {"smiles": "CNC(=O)c1c(NC(=O)c2cccc(C(F)(F)F)c2F)sc2c1CCC(=O)C2", "growth": "21.3%"}, {"smiles": "COCCNc1ccc2ncc(C#Cc3cncc(C(=O)Nc4ccc(CN5CCN(C)CC5)c(C(F)(F)F)c4)c3)n2n1", "growth": "-36.7% (active)"}, {"smiles": "CCN1CCN(C(=O)[C@]23CCC(C)(C)C[C@H]2C2=CC[C@@H]4[C@@]5(C)Cc6c([nH]c7ccccc67)C(C)(C)[C@@H]5CC[C@@]4(C)[C@]2(C)CC3)CC1", "growth": "101%"}, {"smiles": "CCn1c(SCC(=O)Nc2cccc(C(=O)/C=C/c3ccc(C)cc3)c2)nc2ccccc2c1=O", "growth": "93.3%"}, {"smiles": "CN1c2ccccc2Sc2cc(C=C(C#N)C#N)ccc21", "growth": "110%"}, {"smiles": "CN1CCN(Cc2ccc(NC(=O)c3cncc(C#Cc4cnn5cccnc45)c3)cc2C(F)(F)F)CC1", "growth": "47.1%"}, {"smiles": "NS(=O)(=O)c1ccc(Nc2nc(N/N=C/c3c[nH]c4ccccc34)nc(Nc3ccccc3)n2)cc1", "growth": "48.8%"}, {"smiles": "N#C/C(=C\\c1ccc(-c2ccc(Cl)cc2Cl)o1)c1ccc(F)cc1", "growth": "112%"}, {"smiles": "O=C1/C(=C/C=C/c2ccco2)SC(=S)N1C1CCCCC1", "growth": "111%"}, {"smiles": "O=C(Nc1cccc(Cl)c1)Nc1nc2ccc([N+](=O)[O-])cc2o1", "growth": "24%"}, {"smiles": "COc1cccc(C(=O)Nc2cccc(C#Cc3cccc4[nH]nc(N)c34)c2)c1", "growth": "121%"}, {"smiles": "COc1cc(OC)c(S(N)(=O)=O)cc1C(=O)/C=C/c1ccc(Cl)cc1", "growth": "1.01% (active)"}, {"smiles": "COc1cc2nc(Cl)nc(Nc3cccc(C4=Nc5c(N)nc(N)nc5NC(c5ccc(Br)cc5)C4)c3)c2cc1OC", "note": "(stereo not drawn)", "growth": "87.8%"}, {"smiles": "CC1=N[C@@H]2CN(C(=O)OC(C)(C)C)C[C@@H]2n2c1cc1ccccc1c2=O", "growth": "144%"}, {"smiles": "O=S(=O)(NCCNc1nccc(-n2cnc3ccccc32)n1)c1ccc(Br)cc1", "growth": "115%"}, {"smiles": "COc1cc(OC)cc(C(=O)Nc2sc3c(c2C(N)=O)CCC(=O)C3)c1", "growth": "11.1%"}, {"smiles": "CC(C)(C)c1ccc(CC(=O)Nc2sc3c(c2C(N)=O)CCC(=O)C3)cc1", "growth": "9.57% (active)"}, {"smiles": "c1cn2c(ccc3nc(-c4cn[nH]c4)c4c(c32)CCCC4)n1", "growth": "53.1%"}, {"smiles": "Clc1nc2ccccc2nc1-c1nnc(C2CCCCC2)o1", "growth": "138%"}, {"smiles": "COc1ccc(-n2c(/C=C3\\C(=O)Nc4ccccc43)ccc2CO)cc1", "growth": "100%"}, {"smiles": "N#Cc1ccccc1Cn1c2nc(=N)c3ccccc3c-2nc2ccccc21", "growth": "88%"}, {"smiles": "COc1cc2nc(Cl)nc(Nc3cccc(C4=Nc5c(N)nc(N)nc5NC(c5ccc(F)cc5)C4)c3)c2cc1OC", "note": "(stereo not drawn)", "growth": "78.1%"}, {"smiles": "Cc1ccc(C2=Nn3c(nnc3-c3ccccc3)SC2)cc1", "growth": "22.5%"}, {"smiles": "Cc1ccc2sc3c(c2c1)OC(N)=C(C#N)C3c1ccc(Cl)cc1", "note": "(stereo not drawn)", "growth": "26.3%"}]}, {"test_system": "MDA-MB-435 melanoma", "test": "NCI-60 one-dose screen, 48 h (100 = growth as untreated, 0 = no growth, -100 = all killed)", "conditions": "10 µM unless noted", "values": [{"smiles": "COc1cc(OC)c(S(N)(=O)=O)cc1C(C)=O", "growth": "107%"}, {"smiles": "O=S(=O)(Nc1ccc2c(c1)OCO2)c1ccc(-c2cnc(C3CC3)o2)cc1", "growth": "0.417% (active)"}, {"smiles": "COc1cccc2c1CN(C(=O)c1ccc(O)c(C(=O)N3Cc4ccc(OCCC[P+](c5ccccc5)(c5ccccc5)c5ccccc5)cc4C3)c1)C2", "growth": "32%"}, {"smiles": "O=S(=O)(Nc1ccc(I)cc1Cl)c1ccc(-c2cnc(C3CC3)o2)cc1", "growth": "-4.66% (active)"}, {"smiles": "C=C(C=O)[C@@H]1CC[C@]2(CO)CC[C@]3(C)[C@H](CC[C@@H]4[C@@]5(C)CCCNC(C)(C)[C@@H]5CC[C@]43C)[C@@H]12", "growth": "76.3%"}, {"smiles": "C=CCn1c(SCC(=O)Nc2ccc(C(=O)/C=C/c3cccc([N+](=O)[O-])c3)cc2)nnc1-c1c[nH]c2ccccc12", "growth": "98.4%"}, {"smiles": "CNC(=O)c1c(NC(=O)c2cccc(C(F)(F)F)c2F)sc2c1CCC(=O)C2", "growth": "11.9%"}, {"smiles": "COc1ccc(C2c3sc4c(C)cccc4c3Oc3nc(CC(=O)Nc4ccccc4)[nH]c(=O)c32)cc1", "note": "(stereo not drawn)", "growth": "33.7%"}, {"smiles": "COCCNc1ccc2ncc(C#Cc3cncc(C(=O)Nc4ccc(CN5CCN(C)CC5)c(C(F)(F)F)c4)c3)n2n1", "growth": "-24.8% (active)"}, {"smiles": "CCN1CCN(C(=O)[C@]23CCC(C)(C)C[C@H]2C2=CC[C@@H]4[C@@]5(C)Cc6c([nH]c7ccccc67)C(C)(C)[C@@H]5CC[C@@]4(C)[C@]2(C)CC3)CC1", "growth": "91.4%"}, {"smiles": "CCn1c(SCC(=O)Nc2cccc(C(=O)/C=C/c3ccc(C)cc3)c2)nc2ccccc2c1=O", "growth": "75.4%"}, {"smiles": "CN1c2ccccc2Sc2cc(C=C(C#N)C#N)ccc21", "growth": "103%"}, {"smiles": "CN1CCN(Cc2ccc(NC(=O)c3cncc(C#Cc4cnn5cccnc45)c3)cc2C(F)(F)F)CC1", "growth": "3.16% (active)"}, {"smiles": "N#Cc1cccc(/C(N)=N/C(N)=N/c2nc3ccccc3s2)c1", "growth": "-39% (active)"}, {"smiles": "NS(=O)(=O)c1ccc(Nc2nc(N/N=C/c3c[nH]c4ccccc34)nc(Nc3ccccc3)n2)cc1", "growth": "31.3%"}, {"smiles": "O=C1/C(=C/C=C/c2ccco2)SC(=S)N1C1CCCCC1", "growth": "85.3%"}, {"smiles": "O=C(Nc1cccc(Cl)c1)Nc1nc2ccc([N+](=O)[O-])cc2o1", "growth": "19.2%"}, {"smiles": "COc1cccc(C(=O)Nc2cccc(C#Cc3cccc4[nH]nc(N)c34)c2)c1", "growth": "1.93% (active)"}, {"smiles": "COc1cc(OC)c(S(N)(=O)=O)cc1C(=O)/C=C/c1ccc(Cl)cc1", "growth": "16.7%"}, {"smiles": "COc1cc2nc(Cl)nc(Nc3cccc(C4=Nc5c(N)nc(N)nc5NC(c5ccc(Br)cc5)C4)c3)c2cc1OC", "note": "(stereo not drawn)", "growth": "47.4%"}, {"smiles": "CC1=N[C@@H]2CN(C(=O)OC(C)(C)C)C[C@@H]2n2c1cc1ccccc1c2=O", "growth": "108%"}, {"smiles": "O=S(=O)(NCCNc1nccc(-n2cnc3ccccc32)n1)c1ccc(Br)cc1", "growth": "108%"}, {"smiles": "Cc1cc(-c2ccc(Cl)cc2)n(Cc2nnc(SCC(=O)Nc3ccc(S(N)(=O)=O)cc3)n2C2CCCCC2)n1", "growth": "109%"}, {"smiles": "COc1cc(OC)cc(C(=O)Nc2sc3c(c2C(N)=O)CCC(=O)C3)c1", "growth": "41.7%"}, {"smiles": "COc1cccc2cc(-c3cc4ccccc4[nH]3)/c(=N\\NC(=O)c3ccc(Cl)cc3)oc12", "growth": "44.7%"}, {"smiles": "CC(C)(C)c1ccc(CC(=O)Nc2sc3c(c2C(N)=O)CCC(=O)C3)cc1", "growth": "1.24% (active)"}, {"smiles": "c1cn2c(ccc3nc(-c4cn[nH]c4)c4c(c32)CCCC4)n1", "growth": "34.9%"}, {"smiles": "COc1cc(-c2nn(C(C)(C)C)cc2-c2ccnc(NCCCNS(=O)(=O)c3ccc(F)cc3)n2)ccc1Cl", "growth": "75%"}, {"smiles": "Clc1nc2ccccc2nc1-c1nnc(C2CCCCC2)o1", "growth": "99.1%"}, {"smiles": "CCCn1cnc2c(c1=N)C(c1ccc(F)cc1)c1sc3c(CC)cccc3c1O2", "note": "(stereo not drawn)", "growth": "-25.2% (active)"}, {"smiles": "COc1ccc(-n2c(/C=C3\\C(=O)Nc4ccccc43)ccc2CO)cc1", "growth": "94.8%"}, {"smiles": "N#Cc1ccccc1Cn1c2nc(=N)c3ccccc3c-2nc2ccccc21", "growth": "70%"}, {"smiles": "COc1cc2nc(Cl)nc(Nc3cccc(C4=Nc5c(N)nc(N)nc5NC(c5ccc(F)cc5)C4)c3)c2cc1OC", "note": "(stereo not drawn)", "growth": "77.2%"}, {"smiles": "CCn1c2ccccc2c2cc(-n3nncc3-c3ccccc3)ccc21", "growth": "-14.3% (active)"}, {"smiles": "CCCn1cnc2c(c1=N)C(c1ccc(Cl)cc1)c1sc3c(CC)cccc3c1O2", "note": "(stereo not drawn)", "growth": "-35.4% (active)"}, {"smiles": "Cc1ccc(C2=Nn3c(nnc3-c3ccccc3)SC2)cc1", "growth": "-22.2% (active)"}, {"smiles": "Cc1ccc2sc3c(c2c1)OC(N)=C(C#N)C3c1ccc(Cl)cc1", "note": "(stereo not drawn)", "growth": "-10.7% (active)"}, {"smiles": "Cc1ccc(NC(=O)N[C@@H](Cc2cc(F)cc(F)c2)C(=O)NC2C(=O)N3C[C@H](O)C[C@H]3C(=O)N3CCCC[C@H]3C(=O)N[C@@H](CO)C(=O)N3C[C@H](C)C[C@H]3C(=O)O[C@H]2C)c(F)c1", "note": "(stereo partly drawn)", "growth": "23.1%"}]}]}
